Results taken from the supplement of paper PMC10681739.

molecular target: T1, ETS1 (UniProt P14921); experiment: ETS1 binding intensity (PBM fluorescence), ETS1 alone (arbitrary fluorescence units); higher = stronger binding; conditions: ETS1 concentration 1 nM; RUNX1 concentration 0 nM
T1 sequence: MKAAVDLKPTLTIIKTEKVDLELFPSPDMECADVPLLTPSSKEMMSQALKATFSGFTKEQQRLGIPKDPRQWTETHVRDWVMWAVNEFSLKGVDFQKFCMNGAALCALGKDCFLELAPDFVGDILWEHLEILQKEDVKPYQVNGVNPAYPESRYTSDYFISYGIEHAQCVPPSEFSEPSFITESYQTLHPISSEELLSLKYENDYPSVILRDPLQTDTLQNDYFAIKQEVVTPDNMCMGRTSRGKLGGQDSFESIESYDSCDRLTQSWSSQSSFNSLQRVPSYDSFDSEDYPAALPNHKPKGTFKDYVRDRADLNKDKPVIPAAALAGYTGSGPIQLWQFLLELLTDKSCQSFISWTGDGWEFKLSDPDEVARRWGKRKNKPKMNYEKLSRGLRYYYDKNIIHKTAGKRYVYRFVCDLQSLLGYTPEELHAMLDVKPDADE

Row | Sequence | ETS1 binding intensity
1 | AGGCGAAGGATGACTTCCTGCGGCACTACACAGTGT | 610
2 | AGTACAAAGGGGAAATGTCTCTTGGTGGTTGATAAG | 628
3 | CTTACAGATAAGGAAACTGAGGTTAAAATGTAGGGG | 681
4 | TGGCTACCCGGAAGGCGCGTTGGCTGCGGCTACGCA | 549
5 | GAATGACAGGAAGATGATTAGTGATAGTGGGTTTGG | 740
6 | GGTTTCACTTCCTGCGTTGGGCCTTGTGGCCTCCTT | 783
7 | CACTCCCCCATTCCGGCTGCAGGTTGAGGTTTGGAA | 517
8 | GCTGCTGTAGTCGCTTCCTGCGGCCAGCCCGGGTTC | 526
9 | CTCGGCGCGACGGATATTCCCGTGACCGCCGGGTTC | 672
10 | GGCCGGAAGCGCTCTCGTTGGCCCTGCGGCGCTGGA | 2120
11 | AATGTAGGAAATTCCACTGCATAATTTGTGGTAGTG | 478
12 | TGGGGGCGGAAGCCTAAACCCCTCCCGCAGCCAGTC | 625
13 | GAGCACATTTCCTTTTGCTTCCAGATACCACAGTGA | 445
14 | AGAAACGTCAATTTCCTGGCCACAGAATCCACTGCC | 608
15 | CTGCTTCGGCCCGGCTTCCGCCCACAGTCAACTGCC | 825
16 | GGGCAGCATCCTGTGCCTGCTTCTCTTACCCACATC | 494
17 | GGGGGCAGGAAGCAGTGCAGCTCCTTAACCCACTTC | 842
18 | ACCAGGATGTAGTTTAGCTTAGGGGTGGTTATATCG | 603
19 | CTTCCATCCAGGAAGCTTGTGGTGCAACAGCAGTGT | 840
20 | GGTACCAAGGGCAGAGGATGTGGTGAGGTGTGGAGG | 940

Row | Sequence | ETS1 binding intensity
21 | GCGGAGTGTTACGTAGGAAGTGGTTGTGACGTCATT | 1190
22 | CCAGGGGCACACCGGAACCCACACCTGAAATCACAG | 647
23 | GAAGAAGTCAGGAAATGCTGCCGCAGCAGCCAGCCC | 878
24 | GGTGTTAGTAGTCAAGGAAGTGGTCACCCTTGACAG | 1010
25 | GTGCGGCGGGAAACGCGTTCCCCGGCAACCGCGCCC | 401
26 | ATAAAGGATGTACAGTATTTAGAGAACAGTGGTTAA | 553
27 | CTAGGGAGAGGATGTGAGTTTGTCTGTGGGGGTGGT | 796
28 | TGAAGGAGCGGAAGGGTTGCTTGCAGACCGCACGGT | 574
29 | CTGCGCTTCCGCTTCACCCGGAGTACAGCGGTCCTG | 842
30 | TTGAAAAGGAAGTTCATTTGTACTGAGGTGGTTTTA | 602
31 | GGAGTGAGGAGGAAGCGGAGGCGAGACCGCGCTCAA | 464
32 | GAAAGCACGTGTTTCCTGCGGCTGCACCCCAGCACC | 479
33 | ATGCCAAGGGACTTCCCTCCACAACCGCCCCCAGCT | 642
34 | TTCTCTGATTTTCCTTCCGCTCCCACAGCCTCTCCC | 697
35 | CTGCACAGGGAAGTGAGTGTCGAGCTCACCGCACCG | 383
36 | GGAGGAAGAGAGGAAACGGGGGCGGCCGCAGCTTCT | 836
37 | GGGAGGGCGGAAGGCGGCTCTGCGGCAGCAAGCCCC | 476
38 | GCAGGAAGACTAACACAAAACCATCAAACCACTCTG | 511
39 | GGAGGGCTTCCTGCCCACCACCACCCACAGCAGCTG | 730
40 | GTCGTGTTTGGCTTCCTGTGGGCACGCCTGCGTAGC | 589

molecular target: T1, ETS1; experiment: ETS1 binding intensity (PBM fluorescence) in presence of RUNX1, normalised to ETS1-only experiment (arbitrary fluorescence units); higher = stronger binding; conditions: ETS1 concentration 1 nM; RUNX1 concentration 25 nM

Row | Sequence | ETS1 binding intensity
41 | AGGCGAAGGATGACTTCCTGCGGCACTACACAGTGT | 656
42 | AGTACAAAGGGGAAATGTCTCTTGGTGGTTGATAAG | 564
43 | CTTACAGATAAGGAAACTGAGGTTAAAATGTAGGGG | 656
44 | TGGCTACCCGGAAGGCGCGTTGGCTGCGGCTACGCA | 926
45 | GAATGACAGGAAGATGATTAGTGATAGTGGGTTTGG | 880
46 | GGTTTCACTTCCTGCGTTGGGCCTTGTGGCCTCCTT | 787
47 | CACTCCCCCATTCCGGCTGCAGGTTGAGGTTTGGAA | 571
48 | GCTGCTGTAGTCGCTTCCTGCGGCCAGCCCGGGTTC | 528
49 | CTCGGCGCGACGGATATTCCCGTGACCGCCGGGTTC | 920
50 | GGCCGGAAGCGCTCTCGTTGGCCCTGCGGCGCTGGA | 2800
51 | AATGTAGGAAATTCCACTGCATAATTTGTGGTAGTG | 539
52 | TGGGGGCGGAAGCCTAAACCCCTCCCGCAGCCAGTC | 627
53 | GAGCACATTTCCTTTTGCTTCCAGATACCACAGTGA | 412
54 | AGAAACGTCAATTTCCTGGCCACAGAATCCACTGCC | 501
55 | CTGCTTCGGCCCGGCTTCCGCCCACAGTCAACTGCC | 694
56 | GGGCAGCATCCTGTGCCTGCTTCTCTTACCCACATC | 453
57 | GGGGGCAGGAAGCAGTGCAGCTCCTTAACCCACTTC | 892
58 | ACCAGGATGTAGTTTAGCTTAGGGGTGGTTATATCG | 494
59 | CTTCCATCCAGGAAGCTTGTGGTGCAACAGCAGTGT | 1100
60 | GGTACCAAGGGCAGAGGATGTGGTGAGGTGTGGAGG | 3140

Row | Sequence | ETS1 binding intensity
61 | GCGGAGTGTTACGTAGGAAGTGGTTGTGACGTCATT | 1540
62 | CCAGGGGCACACCGGAACCCACACCTGAAATCACAG | 739
63 | GAAGAAGTCAGGAAATGCTGCCGCAGCAGCCAGCCC | 1070
64 | GGTGTTAGTAGTCAAGGAAGTGGTCACCCTTGACAG | 2150
65 | GTGCGGCGGGAAACGCGTTCCCCGGCAACCGCGCCC | 479
66 | ATAAAGGATGTACAGTATTTAGAGAACAGTGGTTAA | 485
67 | CTAGGGAGAGGATGTGAGTTTGTCTGTGGGGGTGGT | 828
68 | TGAAGGAGCGGAAGGGTTGCTTGCAGACCGCACGGT | 1360
69 | CTGCGCTTCCGCTTCACCCGGAGTACAGCGGTCCTG | 713
70 | TTGAAAAGGAAGTTCATTTGTACTGAGGTGGTTTTA | 698
71 | GGAGTGAGGAGGAAGCGGAGGCGAGACCGCGCTCAA | 399
72 | GAAAGCACGTGTTTCCTGCGGCTGCACCCCAGCACC | 386
73 | ATGCCAAGGGACTTCCCTCCACAACCGCCCCCAGCT | 529
74 | TTCTCTGATTTTCCTTCCGCTCCCACAGCCTCTCCC | 612
75 | CTGCACAGGGAAGTGAGTGTCGAGCTCACCGCACCG | 690
76 | GGAGGAAGAGAGGAAACGGGGGCGGCCGCAGCTTCT | 1070
77 | GGGAGGGCGGAAGGCGGCTCTGCGGCAGCAAGCCCC | 341
78 | GCAGGAAGACTAACACAAAACCATCAAACCACTCTG | 543
79 | GGAGGGCTTCCTGCCCACCACCACCCACAGCAGCTG | 676
80 | GTCGTGTTTGGCTTCCTGTGGGCACGCCTGCGTAGC | 516
